{
  "source": "PubChem BioAssay",
  "data": [
    {"assay": "basal MM1S mitochondrial membrane potential changes, profiling panel, cell-based, JC-1 fluorescence, 24 h, 100 nL compound (AID 1170); further: test concentration not given here", "conditions": "higher = more signal", "values": [
      {"smiles": "COCCOC(=O)N1C(=O)[C@@]2(c3ccccc31)[C@H](C(=O)N1CCN(c3ncccn3)CC1)[C@H]1C(=O)O[C@H](c3ccccc3)[C@H](c3ccccc3)N1[C@@H]2c1ccccc1OCCO", "z-score": -0.742},
      {"smiles": "Cc1ccc(C(C)CC(O)C2C=CC3C(=O)N(C)C(=O)C3N2Nc2ccccc2)o1", "note": "(stereo not given)", "z-score": -0.249},
      {"smiles": "CC1CC/C=C\\[C@H]2OC34C=CCN(CCN5CCOCC5)C(=O)[C@H]3N(CCCO)C(=O)[C@@H]4C2C(=O)O1", "note": "(stereo not given in full)", "z-score": 0.649},
      {"smiles": "CCCNC(=O)[C@@]1(c2ccc([N+](=O)[O-])cc2)CC(=O)N(C(C)C)[C@@H]1c1ccc(CO)cc1", "z-score": 0.892},
      {"smiles": "C=C(COC)/C(=C/C[C@H](OC(C)=O)c1ccccc1OCCO)c1cc(C(=O)OC)ccc1OC", "z-score": -1.29},
      {"smiles": "CC(C)C(=C=CC[C@H](O)c1ccccc1OCCO)C[C@H](O)COCc1ccccc1", "z-score": -0.662},
      {"smiles": "CCCC[C@H]1OB(O)C[C@H]2C1=C(COc1ccccc1)C[C@H]1C(=O)C=CC(=O)[C@H]12", "z-score": -1.08},
      {"smiles": "Cc1ccc(N2C(=O)c3ccccc3[C@](C)(C(=O)NCCCN(C)C)[C@@H]2c2ccc(CO)cc2)nc1", "z-score": -0.29},
      {"smiles": "CCCCC(O)C1C=CC2C(=O)N(c3ccccc3)C(=O)C2N1Nc1ccc([N+](=O)[O-])cc1", "note": "(stereo not given)", "z-score": -0.745},
      {"smiles": "C=CCC(OC(C)=O)[C@@H]1[C@@H](N(Cc2ccc(-c3cccc(C(F)(F)F)c3)o2)C(=O)c2ccc(-c3ccccc3)cc2)c2cc(OCCCO)ccc2N1C(=O)c1ccc2ccccc2c1", "note": "(stereo not given in full)", "z-score": 0.681},
      {"smiles": "C=C(CCCC)/C(=C/C[C@H](OC(C)=O)c1cccc(OCCO)c1)c1cnc2ccccc2c1", "z-score": -0.209},
      {"smiles": "OCCCC1=CC(c2ccc(CN3CCCC3)cc2)N(Cc2cccc(OC(F)(F)F)c2)CC1", "note": "(stereo not given)", "z-score": -2.38},
      {"smiles": "C=C(COC)C(=O)CC[C@H](OC(=O)c1cccnc1)c1ccc(OCCO)cc1", "z-score": -0.0164},
      {"smiles": "COc1ccc(C(O)C2C=CC3C(=O)N(c4ccccc4)C(=O)C3N2Nc2ccc(C#N)cc2)cc1OCc1ccccc1", "note": "(stereo not given)", "z-score": -0.222},
      {"smiles": "C=CCNC(=O)[C@H]1[C@@H]2C(=O)O[C@@H](c3ccccc3)[C@@H](c3ccccc3)N2[C@@H](c2ccc(OCCO)cc2)[C@]12C(=O)Nc1ccc(C#CC3(O)CCCCCC3)cc12", "z-score": -0.535},
      {"smiles": "CC[C@@H]1C=C(C(=O)O)[C@H](c2ccc(OC)cc2)N1S(=O)(=O)c1ccc(C)cc1", "z-score": -0.273},
      {"smiles": "O=C1C2C=CC(C(O)C3CCCCC3)N(n3cnnc3)C2C(=O)N1Cc1ccccc1", "note": "(stereo not given)", "z-score": -1.04},
      {"smiles": "[N-]=[N+]=NCc1ccccc1[C@@H]1OC(c2ccc(OCCCO)cc2)=N[C@]1(Cc1ccccc1N=[N+]=[N-])C(=O)O", "z-score": 1.44},
      {"smiles": "COC(=O)c1cccc([C@H]2OC(=CC(=O)OC(C)C)C[C@@H](c3cccc(C(=O)OC)c3)O2)c1", "z-score": -2.76},
      {"smiles": "CN(C)CCCNC(=O)[C@@]1(Cc2ccccc2I)c2ccccc2C(=O)N(C2CCCCC2)[C@H]1c1ccc(CO)cc1", "z-score": -2.49},
      {"smiles": "O=C1NC(=O)C2C1C=CC(C(O)c1ccc(B(O)O)cc1)N2Nc1ccc(Cl)cc1Cl", "note": "(stereo not given)", "z-score": -0.682},
      {"smiles": "COC(=O)[C@@]1(Cc2ccccc2)[C@H]2c3cc(C(=O)N(C)C)n(CCO)c3C[C@H]2CN1C(=O)c1ccccc1", "z-score": -0.787},
      {"smiles": "C=C(CCCC)C(=O)CC[C@H](OC(=O)c1ccccc1-c1ccccc1C(=O)O)c1ccc(OCCO)cc1", "z-score": 0.258},
      {"smiles": "O=C1OCCC=C[C@H]2OC34C=CCN(c5ccc6ccccc6c5)C(=O)[C@H]3N(CCO)C(=O)[C@@H]4C12", "note": "(stereo not given in full)", "z-score": 0.611},
      {"smiles": "COc1cc(CO)cc(I)c1O[C@H]1C=C(C(=O)NCCO)C[C@@H]2O[C@H]12", "z-score": -0.52},
      {"smiles": "COCCOC(=O)N1C(=O)[C@@]2(c3cc(C#CCC(C(=O)OC)C(=O)OC)ccc31)[C@H](C(=O)Nc1nc3ccccc3s1)[C@H]1C(=O)O[C@H](c3ccccc3)[C@H](c3ccccc3)N1[C@@H]2c1ccc(OCCO)cc1", "z-score": 0.327},
      {"smiles": "CC(C)C[C@H]1NC(=O)C([C@@H](C)OCc2ccccc2)NC(=O)[C@@]23C(=O)N[C@@H](Cc4ccccc4)C2[C@H](C)[C@@]2(C)O[C@H]2C3/C=C/C/C=C\\CNC1=O", "note": "(stereo not given in full)", "z-score": 0.277},
      {"smiles": "C=C(COC)/C(=C/C[C@@H](OC(C)=O)c1ccccc1OCCO)c1cnc2ccccc2c1", "z-score": 1.4},
      {"smiles": "COc1ccc([Si](C)(C)[C@@H]2[C@@H](CC(=O)N3CCC[C@H]3CO)O[C@]3(C(=O)N(Cc4ccc(N5CCOC5=O)cc4)c4ccccc43)[C@H]2C)cc1", "z-score": -1.75},
      {"smiles": "COC(=O)[C@@]1(Cc2ccccc2)[C@H]2c3cc(C(=O)N(C)C)n(CCSC(=N)N)c3C[C@H]2CN1C(=O)c1ccccc1", "z-score": -0.656}
    ]}
  ]
}
